From PubChem
Sampled rows, rich in hits. Any-hit rate of the full collection: about 22%.
CYP2C9 inh: inhibitors of human CYP2C9. CYP2C9 Supersomes, luciferin-H conversion, luminescence. inhibition, % at 5 µM. hit rate 20% among 96,000;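 active means blocking of liver enzyme CYP2C9 beyond about 50% at 5 µM, limit read from the data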
F-actin modifier: alters cytoskeleton assembly in HUVEC cells. HUVEC TNFa F-actin phalloidin imaging, high content. hit rate 0.18% among 91,000. inhibition, % at 2 µM;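 active means inhibition above the batch mean plus 3 SD and confirmed as a hit by visual image inspection, cut at about 30% in these data, passing the limit was not always enough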
CYP2C19 inh: blocks human cytochrome P450 2C19. inhibition, % at 5 µM. CYP2C19 Supersomes, luciferin-H EGE luminescence, 30 min. AID 778. hit rate 21% among 96,000. P33261;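 active means CYP2C19 inhibition above a set limit at 5 µM in the primary screen, cut at about 50% in these data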;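 further: plate controls were negative control wells for no effect and 2.5 mM tranylcypromine positive control for full effect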
Target sequence (P33261 whole entry, looked up): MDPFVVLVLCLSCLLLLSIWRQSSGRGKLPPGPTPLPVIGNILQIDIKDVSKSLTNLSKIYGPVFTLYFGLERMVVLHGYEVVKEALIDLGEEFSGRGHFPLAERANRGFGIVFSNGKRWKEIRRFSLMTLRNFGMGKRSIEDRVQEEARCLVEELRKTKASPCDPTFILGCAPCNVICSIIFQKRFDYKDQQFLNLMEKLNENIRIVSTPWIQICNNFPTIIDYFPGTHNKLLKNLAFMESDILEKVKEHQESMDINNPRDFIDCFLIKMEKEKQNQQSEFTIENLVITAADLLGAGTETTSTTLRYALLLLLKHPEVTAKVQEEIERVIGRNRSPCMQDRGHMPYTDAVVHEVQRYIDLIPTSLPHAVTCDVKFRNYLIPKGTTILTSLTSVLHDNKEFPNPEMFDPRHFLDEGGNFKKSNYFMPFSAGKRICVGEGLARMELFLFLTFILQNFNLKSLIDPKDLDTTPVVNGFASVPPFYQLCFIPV
E-sel TNF inh: TNF alpha driven E-selectin expression inhibition; HUVEC TNFa-induced E-selectin immunofluorescence, high content; inhibition, % at 2 µM; hit rate 0.71% among 120,000; AID 1246;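 active means inhibition above the batch mean plus 3 SD, and confirmed as a hit on visual image review, cut at about 43% in these data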;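 further: 0% = TNF-stimulated DMSO wells and 100% = unstimulated control wells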
CYP2C9 activ: activators of human CYP2C9. P11712. AID 1024. recombinant CYP2C9, luciferin-H conversion, luminescence; active compounds read high; factor 1 = untreated enzyme, 0 = blocked. hit rate 1.4% among 96,000. activation factor at 5 µM;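 active means activation factor of 2 or more for CYP2C9 at a 5 µM dose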;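 further: 0 = sulfaphenazole-blocked wells and 1 = vehicle-only wells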
CYP2C19 act: increases human CYP2C19 enzyme activity; 96,000 tested, under 10 active; P33261; recombinant CYP2C19, luciferin-H EGE luminescence; active compounds read high; 0 = fully inhibited enzyme, 1 = untreated enzyme; activation factor at 5 µM;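 active means activation factor of at least 2 at 5 µM in the primary screen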;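 further: 0 = wells with 2.5 mM tranylcypromine and 1 = vehicle-only wells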
* hit, by the source's call; x = no result given.

SMILES | CYP2C9 inh | F-actin modifier | CYP2C19 inh | E-sel TNF inh | CYP2C9 activ | CYP2C19 act
CC(C)(C)OC(=O)N1CCC(C(N)=O)CC1 | 4 | x | 2 | 6 | 1 | 1
O=C(CN1CCC(n2nnc3cc(F)ccc32)CC1)NC1CCCCC1 | 60* | 20 | 58* | x | 0.4 | 0.4
O=C1CCSc2ccc(Cl)cc2N1Cc1ccc(Cl)cc1 | 24 | 24 | 20 | -17 | 0.8 | 0.8
CC(C)OC(=O)CSc1nnc(Cc2ccccc2)n1Cc1ccco1 | 50 | -5 | 71* | -6 | 0.5 | 0.3
N#Cc1nc(Cc2cccc3ccccc23)oc1NCCN1CCCCC1 | -5 | -18 | -4 | -17 | 1 | 1
CCNc1nc(OCCNS(=O)(=O)c2cc(C)ccc2C)nc(N(C)C)n1 | 18 | -9 | 58* | x | 0.8 | 0.4
Cc1cc(S(=O)(=O)N(Cc2ccccn2)Cc2ccco2)ccc1-n1cnnn1 | 54* | x | 75* | 13 | 0.5 | 0.3
CC1=Nn2c(nnc2-c2ccco2)SC1 | -11 | x | 6 | x | 1.1 | 0.9
CC(C)(C)C(=O)[C@H]1[C@H](c2ccccc2)[C@@]2(N=C(c3ccccc3)OC2=O)C2c3ccccc3C=NN21 (stereo not given in full) | 29 | 13 | 53* | -9 | 0.7 | 0.5
Nc1nnc(SCC(=O)c2ccc3ccccc3c2)s1 | 38 | -9 | 78* | 8 | 0.6 | 0.2
C=CCn1c(NC(=O)c2ccco2)c(S(=O)(=O)c2ccccc2)c2nc3ccccc3nc21 | 66* | x | 21 | x | 0.3 | 0.8
COc1ccc(Br)cc1CNCCSc1nnnn1C | 55* | 16 | 100* | 10 | 0.5 | 0
Nc1nc(N2CCOCC2)n[nH]1 | x | x | x | -2 | x | x
O=S(=O)(NCCc1cn2ccccc2n1)c1ccc2c(c1)CCCC2 | x | x | x | 40 | x | x
CCOc1ccc(-n2c(SCc3nc(-c4ccc(C)cc4)no3)nnc2-c2ccncc2)cc1 | 80* | 1 | 80* | 22 | 0.2 | 0.2
O=C(Nc1ccc(-c2cc3ccccc3oc2=O)c(Cl)c1)c1cccnc1 | -120 | -21 | 22 | -42 | 2.2* | 0.8
c1ccc(-c2nnc3ccc(N4CCCC4)nn23)cc1 | 3 | -4 | 10 | x | 1 | 0.9
Cc1ccc(C(=O)Nc2cccnc2)cc1[N+](=O)[O-] | x | x | x | 8 | x | x
COc1ccc(Oc2nnnn2-c2ccccc2)cc1 | x | -4 | x | -14 | x | x
CCN(c1ccccc1)S(=O)(=O)c1cccc(C(=O)NCC(c2cccs2)N(C)C)c1 (stereo not given) | x | x | x | -14 | x | x
COCCN1C(=O)N[C@@H](c2ccccc2)C(C(C)=O)=C1C | x | x | x | -14 | x | x
CCCn1nnc(NC(=O)c2cccc(OCC(C)C)c2)n1 | 41 | x | 26 | 93* | 0.6 | 0.7
CCS(=O)(=O)N1CCN(C(=O)COc2ccc(-c3ccccc3)cc2)CC1 | -1 | x | 7 | 2 | 1 | 0.9
CC(C)(C)NC(=O)NC(=O)COC(=O)COc1ccc2c(c1)CCC2 | 25 | x | 50* | -18 | 0.8 | 0.5
CCOC(=O)c1ccc(Nc2ncnc3ccc(C)cc23)cc1 | -5 | 1 | 19 | -12 | 1.1 | 0.8
SMILES | CYP2C9 inh | F-actin modifier | CYP2C19 inh | E-sel TNF inh | CYP2C9 activ | CYP2C19 act
O=C(COC(=O)c1cnccn1)c1ccccc1 | 82* | 6 | 8 | 13 | 0.2 | 0.9
CC(C)CNC(=S)N1CCN(Cc2ccc3c(c2)OCO3)CC1 | x | x | x | -43 | x | x
COc1ccc(OC)c(C2=NOC(C(=O)Nc3cccnc3)C2)c1 (stereo not given) | -99 | -10 | 76* | 0 | 2* | 0.2
c1ccc(-c2cc(-c3nc(-c4ccccn4)no3)c3ccccc3n2)cc1 | x | 3 | x | 2 | x | x
Cc1cn2c(-c3ccc(Cl)cc3)nnc2s1 | 9 | -3 | 58* | x | 0.9 | 0.4
Nc1nnc(CCC2CCCCC2)s1 | -12 | -21 | 73* | 2 | 1.1 | 0.3
CN(C)c1cccc(C(=O)OCC(=O)NCc2ccco2)c1 | x | 4 | x | -6 | x | x
CC1Cc2ccccc2N1CC(=O)Nc1ccc(N2CCOCC2)cc1 (stereo not given) | x | x | x | 0 | x | x
CN1CCc2c(C#N)c(N3CCCCC3)nc(N3CCOCC3)c2C1 | x | -14 | x | x | x | x
CCOC(=O)CNc1c(-c2ccc(OC)cc2)nc2ccc(Cl)cn12 | x | -3 | x | -17 | x | x
COc1ccc(OC)c(NC(=O)C2CC(=O)N(c3ccccc3)C2)c1 (stereo not given) | 31 | x | 29 | -38 | 0.7 | 0.7
CCOC(=O)c1nnn(-c2nonc2N)c1-c1cccs1 | 4 | -6 | 68* | x | 1 | 0.3
Cc1ccc(N2CCCn3c2nc2c3c(=O)n(CC(=O)OCc3ccccc3)c(=O)n2C)cc1C | 55* | x | 22 | x | 0.4 | 0.8
O=C(O)C1C2C=CC(C2)C1C(=O)NCCCn1ccnc1 (stereo not given) | 67* | 15 | 88* | -2 | 0.3 | 0.1
O=C(CSc1ccccn1)N/N=C/c1ccccc1[N+](=O)[O-] | x | x | x | 62* | x | x
O=C(O)CN(c1ccc2c(c1)OCCO2)S(=O)(=O)c1ccccc1 | -2 | 13 | -5 | 8 | 1 | 1
CNc1nc2ccccc2n(C)c1=O | x | x | x | 5 | x | x
CCOc1ccc(OCC)c(S(=O)(=O)N2CCCCC2)c1 | 40 | x | 81* | x | 0.6 | 0.2
COC(=O)CSc1nnc(CNc2ccc(Cl)cc2)n1-c1ccccc1 | 27 | -15 | 54* | -15 | 0.7 | 0.5
CCOc1ccc(C(=O)NC(=S)N2CCN(c3ccc(C(F)(F)F)cc3[N+](=O)[O-])CC2)cc1 | x | x | x | 1 | x | x
O=C(CSc1ccc2nnc(-c3ccncc3)n2n1)N1CCc2ccccc21 | 50* | x | -6 | x | 0.5 | 1.1
C=CCNc1sc(C(=O)c2ccc(Br)s2)c(N)c1C#N | 63* | 3 | 18 | x | 0.4 | 0.8
O=C(CCC(=O)N(c1ccc(F)cc1)C(C(=O)NC1CCCC1)c1ccncc1)Nc1cccnc1 (stereo not given) | x | 11 | x | 14 | x | x
CCC(C(=O)N1CCN(c2ccccn2)CC1)n1nc(C)n2c(cc3occc32)c1=O (stereo not given) | 91* | x | 46 | x | 0.1 | 0.5
CSc1nc2nccc(-c3ccc(-c4ccccc4)cc3)n2n1 | 1 | -1 | -8 | 10 | 1 | 1.1
COc1ccc(OC)c(N(CC(=O)Nc2ccc3c(c2)OCCO3)S(C)(=O)=O)c1 | 76* | x | 64* | -48 | 0.2 | 0.4
Cn1c(C(=O)Nc2ccc3c(c2)OCCO3)cc2sccc21 | -35 | -26 | 25 | x | 1.4 | 0.7
CC(=O)NC1C(=O)N(CCc2ccccc2)c2ccc(Br)cc21 (stereo not given) | 15 | 5 | 80* | 8 | 0.8 | 0.2
CCn1c(CSCc2ccc(C)cc2)nnc1SCC(=O)NCc1ccccc1 | 54* | x | 24 | 4 | 0.5 | 0.8
